This is part of a sample that, as a whole, favours compounds with a hit. Of some 83,000 tested, about 20% had one in any assay.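 96-well plates, one dose, 48 hours. Percent growth reported; active if below 10.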 A number with no mark means an inactive call. The source made the active and inactive calls.
Test system: PC-3 prostate
Experiment: NCI-60 one-dose screen, 48 h (100 = growth as untreated, 0 = no growth, -100 = all killed)
Conditions: 10 µM unless noted

Row | SMILES | growth
1 | N#Cc1cccc(CN2CCC3=C(C2)C(=O)N(Cc2ccc(Cl)cc2)C2=NCCN23)c1 | 24.1%
2 | COc1ccc(Oc2ccc(/C=N/NC(=O)CSc3nc4ccccc4c(=O)n3-c3ccc(Cl)cc3)cc2)cc1 | 63.7%
3 | O=C(NNc1nc2cc(F)c(F)cc2n2c(CN3CC4CNCC4C3)ccc12)c1ncccn1 (stereo unspecified) | 17.6%
4 | COc1cc(/C=C2\C(=O)Nc3cc(Cl)ccc32)ccc1OCc1ccc(F)cc1 | 87%
5 | C#CCOc1ccc(/C=N\Nc2nc(-c3ccc(C)cc3)cs2)cc1OC | 69.6%
6 | C=CCOc1cccc(/C=C2\SC(=S)N(C3CC(=O)N(c4ccc(Br)cc4)C3=O)C2=O)c1 (stereo unspecified) | 93.1%
7 | COc1ccc(S(=O)(=O)NCCCNc2nccc(-c3[nH]c(-c4ccccc4)nc3-c3ccc(Cl)c(O)c3)n2)cc1 | 66.4%
8 | CCn1c2ccccc2c2cc(-n3nncc3-c3ccccc3)ccc21 | 29.1%
9 | N#Cc1cccc(CN2CCC3=C(C2)C(=O)N(Cc2ccc(Cl)cc2)C2=NCCCN23)c1 | 24%
10 | COc1ccc(COc2ccc(/C=C3\C(=O)Nc4ccccc43)cc2OC)cc1 | 95.8%
11 | O=C(NNc1nc2cc(F)ccc2n2c(CN3CC4CNCC4C3)ccc12)c1cnccn1 (stereo unspecified) | 27.2%
12 | COc1ccc2[nH]cc(-c3csc4nc(-c5ccccc5)cn34)c2c1 | 19.4%
13 | COC(=O)C[Se]C(=O)Cc1c(C)n(C(=O)c2ccc(Cl)cc2)c2ccc(OC)cc12 | 72.7%
14 | CCOc1ccc(NC2=C(Cl)C(=O)c3nc(C)ccc3C2=O)cc1 | 10.4%
15 | COc1cccc(/C=C(/C)c2ccc3cccc(OC)c3[o+]2)c1O | 87.3%
16 | NC(N)=Nc1ccc(Oc2cccc(NC(N)=Nc3ccc(Cl)c(C(F)(F)F)c3)c2)cc1 | 6.36% (active)
17 | COc1ccc(CCOc2cc3c(cc2OC)CCN(C(=O)NCc2cocn2)C3c2ccc(C)cc2C)cc1 (stereo unspecified) | 20.1%
18 | O=C1C(c2ccccc2)=C(N2CCc3ccccc32)OC1(Cl)Cl | 69.5%
19 | O=C(NNc1nc2cc(F)ccc2n2c(CN3CCCC3)ccc12)c1cnccn1 | 21.4%

Row | SMILES | growth
20 | O=C(NNc1nc2cc(F)cc(F)c2n2cccc12)c1cnccn1 | 24.1%
21 | O=C(O)c1ccc(-n2cc(CNc3cc(F)c(F)c(F)c3)c(-c3ccc(F)cc3)n2)cc1 | 79.2%
22 | COc1ccc(NC2=C(Cl)C(=O)c3nc(C)ccc3C2=O)cc1OC | 70.6%
23 | O=C(NNc1nc2cc(F)c(F)cc2n2c(CN3CC4CNCC4C3)ccc12)c1cnccn1 (stereo unspecified) | 22%
24 | C[C@H](CCC(=O)NCc1ccc(C(=O)Nc2ccccc2N)cc1)[C@H]1CC[C@H]2[C@@H]3[C@@H](O)C[C@@H]4C[C@H](O)CC[C@]4(C)[C@H]3CC[C@]12C | 42.4%
25 | CC(=O)c1cc(C(=O)c2ccc(Br)cc2)n2cc(C)cc(C)c12 | 87.1%
26 | NC(=O)c1cccc(-n2ccc3cc(NC(=O)Nc4ccc(N5CCOCC5)c(C(F)(F)F)c4)ccc32)n1 | 5.77% (active)
27 | COc1ccc2c(c1)c(CC(=O)[Se]CC(=O)O)c(C)n2C(=O)c1ccc(Cl)cc1 | 93.8%
28 | CN(C)CCNC(=O)c1ccc(-c2nc3ccc4[nH]ncc4c3c3c2COCC3)cc1 | 0.378% (active)
29 | COc1ccc2c(c1)c(CC(=O)[Se]CCC#N)c(C)n2C(=O)c1ccc(Cl)cc1 | 17.4%
30 | CN1CCN(Cc2ccc(NC(=O)c3cncc(C#Cc4cnc5ccc(OCC(C)(C)O)nn45)c3)cc2C(F)(F)F)CC1 | 2.2% (active)
31 | CNC(=O)c1cc(N2CCc3cc(NC(=O)Nc4ccc(Cl)c(C(F)(F)F)c4)ccc32)ccn1 | 29%
32 | O=C(CSc1nc2ccccc2c(=O)n1-c1ccc(Cl)cc1)N/N=C/c1ccc(N2CCCCC2)cc1 | 78.6%
33 | CCOc1ccc(C(=O)Nc2ncc(Cc3ccc(F)cc3)s2)cc1 | 27.4%
34 | Cc1c(Cl)cccc1S(=O)(=O)Nc1ccc2c(c1)C(=O)N(C1CCC(=O)NC1=O)C2=O (stereo unspecified) | 95.4%
35 | CC/C(=C/c1cc(OC)ccc1O)c1ccc2cc(OC)ccc2[o+]1 | 40%
36 | COc1c(N2CC3CCCNC3C2)c(F)cc2c(=O)c(C(=O)N/N=C/c3ccc4c(c3)OCO4)cn(C3CC3)c12 (stereo unspecified) | 60.1%
37 | CN1CCN(Cc2ccc(NC(=O)c3cncc(C#Cc4cnc5ccc(OCC6(C)COC6)nn45)c3)cc2C(F)(F)F)CC1 | -69% (active)
38 | O=C(NNc1nc2cc(F)c(F)cc2n2cccc12)c1cnccn1 | 29.4%

Test system: SK-MEL-5 melanoma
Experiment: as above
Conditions: 10 µM unless noted

Row | SMILES | growth
39 | N#Cc1cccc(CN2CCC3=C(C2)C(=O)N(Cc2ccc(Cl)cc2)C2=NCCN23)c1 | 13.1%
40 | COc1ccc(Oc2ccc(/C=N/NC(=O)CSc3nc4ccccc4c(=O)n3-c3ccc(Cl)cc3)cc2)cc1 | 78%
41 | O=C(NNc1nc2cc(F)c(F)cc2n2c(CN3CC4CNCC4C3)ccc12)c1ncccn1 (stereo unspecified) | -33.8% (active)
42 | COc1cc(/C=C2\C(=O)Nc3cc(Cl)ccc32)ccc1OCc1ccc(F)cc1 | 99%
43 | C#CCOc1ccc(/C=N\Nc2nc(-c3ccc(C)cc3)cs2)cc1OC | 71.6%
44 | C=CCOc1cccc(/C=C2\SC(=S)N(C3CC(=O)N(c4ccc(Br)cc4)C3=O)C2=O)c1 (stereo unspecified) | 101%
45 | COc1ccc(S(=O)(=O)NCCCNc2nccc(-c3[nH]c(-c4ccccc4)nc3-c3ccc(Cl)c(O)c3)n2)cc1 | 56.9%
46 | CCn1c2ccccc2c2cc(-n3nncc3-c3ccccc3)ccc21 | -11.7% (active)
47 | N#Cc1cccc(CN2CCC3=C(C2)C(=O)N(Cc2ccc(Cl)cc2)C2=NCCCN23)c1 | 8.1% (active)
48 | COc1ccc(COc2ccc(/C=C3\C(=O)Nc4ccccc43)cc2OC)cc1 | 108%
49 | O=C(NNc1nc2cc(F)ccc2n2c(CN3CC4CNCC4C3)ccc12)c1cnccn1 (stereo unspecified) | 11.2%
50 | COc1ccc2[nH]cc(-c3csc4nc(-c5ccccc5)cn34)c2c1 | 47.2%
51 | COC(=O)C[Se]C(=O)Cc1c(C)n(C(=O)c2ccc(Cl)cc2)c2ccc(OC)cc12 | 44.9%
52 | CCOc1ccc(NC2=C(Cl)C(=O)c3nc(C)ccc3C2=O)cc1 | -98.6% (active)
53 | COc1cccc(/C=C(/C)c2ccc3cccc(OC)c3[o+]2)c1O | 102%
54 | NC(N)=Nc1ccc(Oc2cccc(NC(N)=Nc3ccc(Cl)c(C(F)(F)F)c3)c2)cc1 | 42%
55 | COc1ccc(CCOc2cc3c(cc2OC)CCN(C(=O)NCc2cocn2)C3c2ccc(C)cc2C)cc1 (stereo unspecified) | -43.2% (active)
56 | O=C1C(c2ccccc2)=C(N2CCc3ccccc32)OC1(Cl)Cl | 99.8%
57 | O=C(NNc1nc2cc(F)ccc2n2c(CN3CCCC3)ccc12)c1cnccn1 | 22.3%

Row | SMILES | growth
58 | O=C(NNc1nc2cc(F)cc(F)c2n2cccc12)c1cnccn1 | 14.2%
59 | O=C(O)c1ccc(-n2cc(CNc3cc(F)c(F)c(F)c3)c(-c3ccc(F)cc3)n2)cc1 | 81.2%
60 | COc1ccc(NC2=C(Cl)C(=O)c3nc(C)ccc3C2=O)cc1OC | 86.6%
61 | O=C(NNc1nc2cc(F)c(F)cc2n2c(CN3CC4CNCC4C3)ccc12)c1cnccn1 (stereo unspecified) | 0.703% (active)
62 | C[C@H](CCC(=O)NCc1ccc(C(=O)Nc2ccccc2N)cc1)[C@H]1CC[C@H]2[C@@H]3[C@@H](O)C[C@@H]4C[C@H](O)CC[C@]4(C)[C@H]3CC[C@]12C | 63.3%
63 | CC(=O)c1cc(C(=O)c2ccc(Br)cc2)n2cc(C)cc(C)c12 | 66.3%
64 | NC(=O)c1cccc(-n2ccc3cc(NC(=O)Nc4ccc(N5CCOCC5)c(C(F)(F)F)c4)ccc32)n1 | -79.6% (active)
65 | COc1ccc2c(c1)c(CC(=O)[Se]CC(=O)O)c(C)n2C(=O)c1ccc(Cl)cc1 | 56.7%
66 | CN(C)CCNC(=O)c1ccc(-c2nc3ccc4[nH]ncc4c3c3c2COCC3)cc1 | 3.57% (active)
67 | COc1ccc2c(c1)c(CC(=O)[Se]CCC#N)c(C)n2C(=O)c1ccc(Cl)cc1 | -73.4% (active)
68 | CN1CCN(Cc2ccc(NC(=O)c3cncc(C#Cc4cnc5ccc(OCC(C)(C)O)nn45)c3)cc2C(F)(F)F)CC1 | -91.8% (active)
69 | CNC(=O)c1cc(N2CCc3cc(NC(=O)Nc4ccc(Cl)c(C(F)(F)F)c4)ccc32)ccn1 | 46.6%
70 | O=C(CSc1nc2ccccc2c(=O)n1-c1ccc(Cl)cc1)N/N=C/c1ccc(N2CCCCC2)cc1 | 97.9%
71 | CCOc1ccc(C(=O)Nc2ncc(Cc3ccc(F)cc3)s2)cc1 | 33.4%
72 | Cc1c(Cl)cccc1S(=O)(=O)Nc1ccc2c(c1)C(=O)N(C1CCC(=O)NC1=O)C2=O (stereo unspecified) | 100%
73 | CC/C(=C/c1cc(OC)ccc1O)c1ccc2cc(OC)ccc2[o+]1 | 40.7%
74 | COc1c(N2CC3CCCNC3C2)c(F)cc2c(=O)c(C(=O)N/N=C/c3ccc4c(c3)OCO4)cn(C3CC3)c12 (stereo unspecified) | 22.8%
75 | CN1CCN(Cc2ccc(NC(=O)c3cncc(C#Cc4cnc5ccc(OCC6(C)COC6)nn45)c3)cc2C(F)(F)F)CC1 | -93.2% (active)
76 | O=C(NNc1nc2cc(F)c(F)cc2n2cccc12)c1cnccn1 | 29.3%

Source: PubChem BioAssay (NCI)
